Laboratory results taken from PubChem BioAssay (NCATS).
Results filed as inconclusive are left out. The source made the active and inactive calls. Calls come from the whole dose curve; as a rule, active = well fitted inhibition curve with a large enough effect; inconclusive = small, poorly fitted or top-dose-only effect; inactive = flat fitted curve, though single readings scatter.

Legend:
Assay in all cases: qHTS profiling for inhibitors of Plasmodium falciparum proliferation (AID 504749); note: nearly all actives have a fitted effect of over 60% in size
Conditions in all cases: P. falciparum in erythrocytes, SYBR Green DNA, 72 h; series mostly up to 28.7 µM
AS120 = test system: AS120
In short: (§1)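 Infected RBCs, 0.3% parasitemia/2.5% Hct final; cpd 72 h, 37 C, 5% CO2; lysis buffer with saponin/triton/SYBR Green I, o/n RT dark; FI 485/535; norm. to artemisinin (0.29 uM) and DMSO.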

ATS189 = test system: ATS189
In short: as §1

ATS95 = test system: ATS95
In short: as §1

C2A = test system: C2A
In short: as §1

CP185 = test system: CP185
In short: as §1

CP191 = test system: CP191
In short: as §1

CP192 = test system: CP192
In short: as §1

CP194 = test system: CP194
In short: as §1

CP203 = test system: CP203
In short: as §1

CP211 = test system: CP211
In short: as §1

CP217 = test system: CP217
In short: as §1

CP237 = test system: CP237
In short: as §1

CP238 = test system: CP238
In short: as §1

CP247 = test system: CP247
In short: as §1

CP250 = test system: CP250
In short: as §1

CP252 = test system: CP252
In short: as §1

CP256 = test system: CP256
In short: as §1

CP260 = test system: CP260
In short: as §1

CP201 = test system: CP201
In short: as §1

CP215 = test system: CP215
In short: as §1

Measured: Potency
Potency is the fitted concentration of half-maximal effect.

NNc1nnc(NN)c2ccccc12
not listed: CP201 | CP215
inactive: all other assays above

CCCNC(C)(C)COC(=O)c1ccccc1
not listed: CP203 | CP237
inactive: all other assays above

Nc1ccc(C(=O)Oc2ccccc2)c(O)c1
not listed: CP203 | CP215
inactive: all other assays above

Cc1cc(C)c(NC(=O)CN(CC(=O)O)CC(=O)O)c(C)c1Br
inactive: CP192 | CP194 | CP201 | CP203 | CP211 | CP215 | CP237 | CP260

FC(F)(F)C(Cl)Br (stereo not drawn)
not listed: CP194
inactive: all other assays above

COc1ccc2cc(CCC(C)=O)ccc2c1
not listed: AS120 | CP203
inactive: all other assays above

CC[N+](C)(CC)CCOC(=O)C1c2ccccc2Oc2ccccc21
not listed: CP191 | CP238 | CP250 | CP256 | CP260
inactive: all other assays above

O=C1C(c2[nH]c3ccccc3c2O)=Nc2ccccc21
inactive: ATS95 | CP185 | CP192 | CP194 | CP201 | CP238 | CP252 | CP256 | CP260

CCCCCCCCCCOc1cc2c(=O)c(C(=O)OCC)c[nH]c2cc1OCC
inactive: CP192 | CP217
active: AS120 2 nM | ATS189 1.3 nM | ATS95 2.8 nM | C2A 10 nM | CP185 2.2 nM | CP237 3.5 nM | CP238 2.8 nM | CP247 0.3 nM | CP250 0.0708 nM | CP260 3.5 nM

Nc1ncnc(Nc2ccccc2)n1
not listed: CP191 | CP203 | CP250
inactive: all other assays above

CCN1CC(CCN2CCOCC2)C(c2ccccc2)(c2ccccc2)C1=O (stereo not drawn)
not listed: ATS189 | CP203 | CP237
inactive: all other assays above

CC(CN(C)C)C(C)(O)Cc1ccc(Cl)cc1 (stereo not drawn)
active: CP203 13500 nM | CP237 2510 nM
inactive: C2A | CP191 | CP201 | CP217 | CP247 | CP252

CN1C[C@@H]2C[C@H]1CN2c1cc2c(cc1F)c(=O)c(C(=O)O)cn2C1CC1
inactive: CP192 | CP247 | CP250

CC(C)CCCC(C)CCCC(C)CCCCC(C)CCCC(C)CCCC(C)C (stereo not drawn)
not listed: ATS95
inactive: all other assays above

CCN(CC)S(=O)(=O)c1ccc(C(=O)O)cc1
not listed: CP192
inactive: all other assays above

CC(=O)OC[C@H]1O[C@@](COC(C)=O)(O[C@H]2O[C@H](COC(C)=O)[C@@H](OC(C)=O)[C@H](OC(C)=O)[C@H]2OC(C)=O)[C@@H](OC(C)=O)[C@@H]1OC(C)=O
inactive: C2A | CP192 | CP194 | CP201 | CP203 | CP211 | CP215 | CP237 | CP260

CCN(CC)CC1CCCCN1CC(=O)N1c2ccccc2C(=O)Nc2cccnc21 (stereo not drawn)
not listed: CP203 | CP211
inactive: all other assays above

CC(=O)Oc1cccc(C)c1
not listed: CP203
inactive: all other assays above

CC(=O)Nc1ccccc1
not listed: ATS95
inactive: all other assays above

O=S1(=O)OC(c2ccc(O)cc2)(c2ccc(O)cc2)c2ccccc21
not listed: CP203 | CP215
inactive: all other assays above

O=C(CCBr)N1CCN(C(=O)CCBr)CC1
not listed: CP203
inactive: all other assays above

Cc1ncc(CO)c(CN)c1O
not listed: CP203 | CP215
inactive: all other assays above
